HepG2 tox – counter-screen for TGF-b inhibitors: cytotoxicity in HepG2 cells; Potency, µM (doses to about 46.1 µM), most hits filed as cytotoxic; AID 588856; HepG2 CAGA-GFP viability, ATP luminescence, 18 h; actives 0.76% (n = 410,000)
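HepG2 CAGA-GFP cells (1000/well, DMEM with 1% FBS) received compound, then TGF-beta at 500 pg/mL final, and were incubated 18 hours at 37 degrees C. Viability was read by CellTiter-Glo luminescence. Media-only wells were set as complete cell-killing and DMSO as no toxicity.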
DT40 TDP1 no CPT – qHTS for Inhibitors of human tyrosyl-DNA phosphodiesterase 1 (TDP1): qHTS in cells in absence of CPT | Potency, µM (titrated, usually from 46.2 µM), actives largely listed as inhibitors | DT40 Tdp1-/- hTDP1 cells, no CPT, ATP luminescence, 48 h | actives 15% (n = 420,000); further: nearly all actives have a fitted effect of over 55% in size
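Seeded 400 DT40-hTDP1 cells/well (vehicle DMSO, no 20 nM CPT); pinned compounds; ≥48 hr at 37 °C; CellTiter-Glo luminescence as viability measure.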
TGFb inhibitor – inhibitors of TGF-b signaling; HepG2 CAGA-GFP TGF-b/SMAD3 reporter, GFP fluorescence, 18 h; TGF-beta stimulated, 500 pg/mL final; Potency, µM (doses to about 46.1 µM), usual class: inhibitors; actives 1.2% (n = 410,000); further: nearly all actives have a fitted effect of over 65% in size
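Per well, imaged GFP fluorescence of HEPG2 CAGA-GFP cells gives the signal; cells get compound, then TGF-beta (500 pg/mL final), 18 h at 37 degrees C; %Activity versus -TGF-beta and +DMSO controls.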
IL1B secr inh – inhibitors of inflammasome signaling (IL-1 beta secretion); THP-1 LPS/ATP IL-1B secretion, AlphaLISA, 16 h; stronger effect = lower value; activity change, % at 57.5 µM; actives 4.7% (n = 360,000); AID 743279; in the data active means activity change below about -50%; inconclusive means mostly about -30% to -49%
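THP-1 cells pretreated 1 hr with compounds (up to 57.5 uM final), then stimulated with LPS (250 ng/mL final) plus ATP (1.25 mM final); secreted IL-1B measured by AlphaLISA after 16 hr, decreased signal indicating inhibition.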
DT40 TDP1 CPT – growth inhibition of DT40 Tdp1-/-;hTDP1 cells with camptothecin (screen for TDP1 inhibitors). chicken DT40 Tdp1-/-;hTDP1 cells + 20 nM CPT, ATP luminescence, 48 h. Potency, µM (top dose mostly 46.2 µM), most hits filed as inhibitors. actives 12% (n = 420,000); further: nearly all actives have a fitted effect of over 55% in size
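Cell growth measured by CellTiter-Glo luminescence after a minimum 48 h, 37 C compound exposure with 20 nM CPT in Tdp1-knockout DT40 cells stably expressing hTDP1, seeded 400/well; qHTS titration format.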
ASM inhibitor – blocks human secretory acid sphingomyelinase | Potency, µM (highest dose often 57.5 µM), hits mostly inhibitors | P17405 | placental ASM, HMU-PC fluorogenic substrate, 60 min | actives 0.006% (n = 340,000) | AID 504937
Target sequence (P17405 47-631 limits assumed): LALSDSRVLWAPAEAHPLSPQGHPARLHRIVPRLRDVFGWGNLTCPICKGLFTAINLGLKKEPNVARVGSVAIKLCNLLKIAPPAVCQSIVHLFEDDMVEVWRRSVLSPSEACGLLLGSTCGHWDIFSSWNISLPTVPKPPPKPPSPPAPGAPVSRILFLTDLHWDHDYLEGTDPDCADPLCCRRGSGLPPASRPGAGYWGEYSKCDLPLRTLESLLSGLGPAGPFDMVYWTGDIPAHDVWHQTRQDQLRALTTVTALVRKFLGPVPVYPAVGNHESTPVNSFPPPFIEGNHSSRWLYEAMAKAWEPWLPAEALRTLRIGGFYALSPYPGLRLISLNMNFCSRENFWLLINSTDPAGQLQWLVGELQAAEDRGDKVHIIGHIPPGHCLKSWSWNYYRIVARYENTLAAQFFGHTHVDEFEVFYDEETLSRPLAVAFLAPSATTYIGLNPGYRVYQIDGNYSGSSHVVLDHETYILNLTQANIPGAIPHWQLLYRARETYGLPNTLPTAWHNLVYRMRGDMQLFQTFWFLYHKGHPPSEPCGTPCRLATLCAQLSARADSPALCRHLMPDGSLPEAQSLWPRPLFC
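Steps: dispense placental human ASM, pin compound, wait 10 min at room temperature, add HMU-PC0 substrate at 9 uM final, incubate 60 min at 37 °C, add stop solution raising pH to 10, read fluorescence.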
Large screens that a line does not name were inactive. This is a sample that favours compounds with a hit; in the whole collection about 19% have one here. Unless noted, the call rests on the fitted dose curve; in most records, active means well fitted curve in the direction sought with a large enough effect; inconclusive means small, poorly fitted or top-dose-only effect, or another doubt; inactive means no such curve, though single readings can be large; an effect the other way counts as inactive or inconclusive.

CC1=C/C(=C/N(C)C)C(=O)O1	DT40 TDP1 no CPT inconclusive
CCc1ccccc1N1CC23C=CC(O2)C(C(=O)O)C3C1=O (stereo unspecified)	DT40 TDP1 CPT 18µM
Cc1nnc(NC(=O)C2CCN(C(=O)c3ccco3)CC2)s1	none
Cc1ccc(-n2nc3c(c2NC(=O)/C=C\c2ccc4c(c2)OCO4)CSC3)c(C)c1	IL1B secr inh inconclusive
Cc1cc(C)c(OCC(=O)NCC2COc3ccccc3O2)c(C)c1 (stereo unspecified)	IL1B secr inh inconclusive, DT40 TDP1 CPT inconclusive
CC(=O)N1CCc2cc(S(=O)(=O)NCc3ccc(C)cc3)ccc21	DT40 TDP1 no CPT 7.3µM, DT40 TDP1 CPT inconclusive
CCCC(C)C(=O)Nc1ccc(S(=O)(=O)N2CCCC2)cc1 (stereo unspecified)	none
Cc1cc(C(=O)NC2CCCc3c2cnn3-c2cccc(C)c2C)n(C)n1 (stereo unspecified)	DT40 TDP1 no CPT 0.21µM, DT40 TDP1 CPT 0.15µM
CCc1ccc2nc(N(CCCN(C)C)C(=O)c3ccc(S(=O)(=O)N4CCCc5ccccc54)cc3)sc2c1	DT40 TDP1 no CPT inconclusive, TGFb inhibitor inconclusive, IL1B secr inh -98, DT40 TDP1 CPT inconclusive
OCCN(Cc1ccccc1)CC(O)COc1ccc(-c2ccccc2)cc1 (stereo unspecified)	DT40 TDP1 no CPT inconclusive, TGFb inhibitor inconclusive, IL1B secr inh -76, DT40 TDP1 CPT 29µM
O=C(O)c1ccccc1Nc1cc(Cl)ccc1C(=O)O	none (no result: HepG2 tox, TGFb inhibitor, IL1B secr inh, ASM inhibitor)
C=CCN(C(=O)C1CSC2(C)CCC(=O)N12)c1nc(-c2ccccc2)cs1 (stereo unspecified)	DT40 TDP1 no CPT 23µM, DT40 TDP1 CPT 18µM
Cc1nnsc1C(=O)NC(C)c1ccccc1 (stereo unspecified)	DT40 TDP1 CPT inconclusive
CN(Cc1ccon1)C(=O)CC1C(=O)NCCN1CC1CCCCC1 (stereo unspecified)	none
CCOC(=O)CSc1nnc(NCC(=O)OC(C)C)c(=O)[nH]1	DT40 TDP1 no CPT 23µM, DT40 TDP1 CPT 10µM
CCOc1ccc(NC(=O)COc2cccc3cccnc23)cc1S(=O)(=O)N1CCCC1	DT40 TDP1 no CPT 15µM, DT40 TDP1 CPT inconclusive (no result: ASM inhibitor)
CC1(C)c2ssc(=S)c2-c2ccccc2N1C(=O)c1ccco1	DT40 TDP1 no CPT inconclusive, DT40 TDP1 CPT inconclusive, ASM inhibitor inconclusive
COc1ccc(CCNC(=O)Cn2c(=O)cnc3ccccc32)cc1	DT40 TDP1 no CPT 23µM, DT40 TDP1 CPT inconclusive
CCc1ccc(OCC(=O)NNC(=S)NC(=O)C2CCCCC2)c(Br)c1	DT40 TDP1 no CPT inconclusive, DT40 TDP1 CPT inconclusive
Nc1nc(=S)ss1	DT40 TDP1 no CPT 7.3µM, IL1B secr inh -98, DT40 TDP1 CPT 16µM
CCOC(=O)C1(Cc2ccccc2C)CCCN(C(=O)c2ccc3nccnc3c2)C1 (stereo unspecified)	DT40 TDP1 no CPT 21µM, DT40 TDP1 CPT inconclusive (no result: ASM inhibitor)
COc1ccc(C2C(C(C)=O)=C(O)C(=O)N2c2ccc(F)cc2)cc1 (stereo unspecified)	none
COc1ccc(S(=O)(=O)N2CCCCC2)cc1NC(=O)CCNC(=O)c1ccc(Br)cc1	DT40 TDP1 no CPT inconclusive, DT40 TDP1 CPT inconclusive
O=S(=O)(c1ccc(OCc2ccc(Br)cc2)cc1)N1CCOCC1	DT40 TDP1 CPT inconclusive
CCOC(=O)C1(Cc2ccccc2C)CCCN(C(=O)CCc2cccnc2)C1 (stereo unspecified)	DT40 TDP1 no CPT inconclusive, DT40 TDP1 CPT 16µM
O=C1CC(c2cc(F)cc(F)c2)c2cc3c(cc2N1)OCO3 (stereo unspecified)	DT40 TDP1 no CPT 16µM, DT40 TDP1 CPT inconclusive (no result: IL1B secr inh, ASM inhibitor)
COc1ccc(C)cc1NS(=O)(=O)c1ccc2c(c1)[C@H]1C=CC[C@H]1[C@@H](c1cccc(Cl)c1)N2	DT40 TDP1 no CPT 21µM, TGFb inhibitor inconclusive, DT40 TDP1 CPT 13µM (no result: IL1B secr inh, ASM inhibitor)
O=C(CN1C(=O)/C(=C/c2ccccc2F)SC1=S)NC1C=CS(=O)(=O)C1 (stereo unspecified)	IL1B secr inh -50
CCOC(=O)c1cc(OC(=O)c2ccc(OC)c(OC)c2)n(-c2ccccc2)n1	none (no result: DT40 TDP1 no CPT, IL1B secr inh, DT40 TDP1 CPT, ASM inhibitor)
C(=C\c1ccccc1)/CN1CCN(C(c2nnnn2-c2ccc3c(c2)OCCO3)C2CC2)CC1 (stereo unspecified)	DT40 TDP1 no CPT 14.6µM, TGFb inhibitor inconclusive, DT40 TDP1 CPT 23.1µM (no result: ASM inhibitor)
O=C(OCc1ccccc1)N1CCC2CC1c1c(-c3ccc(C(F)(F)F)cc3)cccc12 (stereo unspecified)	DT40 TDP1 no CPT inconclusive, DT40 TDP1 CPT 16µM
